# Data reported in the supplement of paper PMC7411640.
# Structures can show the parent of a compound that is named as a salt.
# System: MDA-MB-468
# Assay: phospho-S6 immunofluorescence (DAPI-normalised), per-plate z-score; higher = higher phospho-S6 signal (less pathway suppression)
# Conditions: 24 h
# Method: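 GPCR-targeted compound library (MedChemExpress HY-L006) tested on MDA-MB-468 PTEN-null TNBC cells in 384-well plates at 0.1, 1 or 10 uM, combined with vehicle, GDC0941 450 nM or lapatinib 1 uM, for 24 h. Phospho-S6 (S240/244) immunofluorescence normalised to DAPI and expressed as a per-plate z-score; values are the mean of biological triplicates.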
SMILES,phospho-S6 immunofluorescence (z-score) (co-treatment: GDC0941 450 nM),phospho-S6 immunofluorescence (z-score) (co-treatment: lapatinib 1 uM),phospho-S6 immunofluorescence (z-score) (co-treatment: vehicle)
Cc1ccc2c(c1)[C@]13CCCC[C@@H]1[C@H](C2)N(C)CC3 [Dimemorfan (phosphate)] (compound 10 µM),0.3,0.09,0.76
N[C@]1(C(=O)O)CC[C@H](C(=O)O)C1 [trans-ACPD] (compound 10 µM),0.3,0.1,-0.68
NCCc1cc(O)c(O)cc1O [Oxidopamine (hydrobromide)] (compound 10 µM),0.33,2.77,2.94
CN(C)C(=O)Oc1cc(OC(=O)N(C)C)cc(C(O)CNC(C)(C)C)c1 (configuration not stated) [Bambuterol (hydrochloride)] (compound 10 µM),-0.5,0.49,-0.4
CN1C(=O)COc2c(C(=O)NC3CN4CCC3CC4)cc(Cl)cc21 (configuration not stated) [Azasetron (hydrochloride)] (compound 10 µM),0.53,0.2,1.23
Cc1cccc([C@H](C)c2c[nH]cn2)c1C [Dexmedetomidine (hydrochloride)] (compound 10 µM),0.32,0.38,1.08
COc1ccc2c(c1)[nH]c1c(C)nccc12 [Harmine] (compound 10 µM),-0.75,-1.57,-1.55
CNCC(=O)c1ccc(O)c(O)c1 [Adrenalone (hydrochloride)] (compound 10 µM),0.18,1.2,0.39
CC(C)(C)NCC(O)c1cc(Cl)c(N)c(Cl)c1 (configuration not stated) [Clenbuterol (hydrochloride)] (compound 10 µM),1.42,1.64,0.37
CN1[C@@H]2CC(O)C[C@H]1[C@@H]1O[C@@H]12 (some centres not stated) [Scopine (hydrochloride)] (compound 10 µM),1.05,0.28,-1.09
O=C(O[C@H]1CN2CCC1CC2)N(Cc1cc(F)c(F)c(F)c1)c1cccc(F)c1 [Tarafenacin (D-tartrate)] (compound 10 µM),0.34,-1.58,1.05
CN1[C@@H]2C[C@@H](OC(=O)[C@H](CO)c3ccccc3)C[C@H]1[C@@H]1O[C@@H]12 [Scopolamine (hydrobromide)] (compound 10 µM),-1.4,-0.16,0.68
O=C1CCC[C@@H]2[C@H]3CCCN4CCC[C@@H](CN12)[C@@H]34 [Matrine] (compound 10 µM),-0.52,-0.53,-0.24
CCCC(C)(C)c1ccc2c(c1)OC(C)(C)[C@@H]1CC=C(C)C[C@@H]21 (compound 10 µM),2.38,1.8,2.21
